Some test systems named below: SK-MEL-2 melanoma; EKVX NSCLC; SN12C renal; UO-31 renal; TK-10 renal; ACHN renal; CAKI-1 renal; A498 renal; CCRF-CEM leukemia; MOLT-4 leukemia; SR leukemia; RPMI-8226 leukemia; OVCAR-8 ovarian; OVCAR-5 ovarian; OVCAR-4 ovarian; SK-OV-3 ovarian; IGROV1 ovarian; OVCAR-3 ovarian; HS 578T breast; NCI/ADR-RES ovarian.
What all share (assay): NCI-60 one-dose screen, 48 h (100 = growth as untreated, 0 = no growth, -100 = all killed)
Details in all cases: 10 µM unless noted

Compounds without any hit were thinned out: in the full panel of roughly 83,000, 20% have a hit.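 The endpoint reported here, percent growth, reads 100 for growth as untreated, 0 for no net growth and -100 for all cells dead.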 Values without a mark were called inactive. Calls of active or inactive are those of the source. Rule for the calls: active = growth percent below 10; inactive = the rest.

On to `NS(=O)(=O)c1ccc(N2N=C(c3ccc(NC(=O)Nc4ccccc4)cc3)CC2c2ccc(Br)cc2)cc1` (stereo not given), for which the growth was -75.8% (active) with SK-MEL-2 melanoma; -95.8% (active) in the assay on EKVX NSCLC; -97.7% (active) in the assay on SN12C renal; -97.2% (active) in the assay on UO-31 renal; -61.3% (active) in the assay on TK-10 renal; -100% (active) in the assay on ACHN renal. Further, the growth with CAKI-1 renal is -85.4% (active); in the assay with A498 renal, -79.4% (active); with CCRF-CEM leukemia, 0.369% (active); with MOLT-4 leukemia, 9.26% (active); in the assay on SR leukemia, 13%; with RPMI-8226 leukemia, 4.09% (active). The growth in the assay with OVCAR-8 ovarian is -32.7% (active); in the assay on OVCAR-5 ovarian, -98.2% (active); with OVCAR-4 ovarian, -85.2% (active); in the assay on SK-OV-3 ovarian it was -61.7% (active); in the assay on IGROV1 ovarian, -86.7% (active); with OVCAR-3 ovarian it was -29.7% (active). Further, the growth is -24.5% (active) in the assay with HS 578T breast and -83.4% (active) in the assay on NCI/ADR-RES ovarian.
Consider `O=C1c2cccc3c(N4CCN(c5ccccc5)CC4)ccc(c23)C(=O)N1c1cccc(-c2nn(-c3ccccc3)cc2-c2nc3ccccc3s2)c1`, for which the growth was 106% in the assay on SK-MEL-2 melanoma; 86.6% in the assay on EKVX NSCLC; 103% in the assay on SN12C renal; 68.1% in the assay with UO-31 renal; 129% in the assay on TK-10 renal; 94.9% with ACHN renal. The growth with CAKI-1 renal is 83.3%; in the assay on A498 renal, 126%; in the assay on CCRF-CEM leukemia it was 98.8%; with MOLT-4 leukemia, 99.4%; with SR leukemia, 90.9%; in the assay on RPMI-8226 leukemia it was 95.9%. The growth was 106% in the assay with OVCAR-8 ovarian; 108% in the assay with OVCAR-5 ovarian; 99.9% in the assay with OVCAR-4 ovarian; 97.6% in the assay with SK-OV-3 ovarian; 73.9% with IGROV1 ovarian; 98% in the assay with OVCAR-3 ovarian. The growth in the assay with HS 578T breast is 102%; in the assay with NCI/ADR-RES ovarian, 98.3%.
`O=C1/C(=C/c2cccc3c2OCO3)Cc2c(F)cc(Br)cc21`: the growth is 111% in the assay with SK-MEL-2 melanoma; 94.4% in the assay on EKVX NSCLC; 111% with SN12C renal; 90% in the assay with UO-31 renal; 115% in the assay on TK-10 renal; 108% in the assay with ACHN renal. In addition, the growth with CAKI-1 renal was 94.6%; with A498 renal, 152%; in the assay on CCRF-CEM leukemia it was 103%; with MOLT-4 leukemia, 106%; with SR leukemia it was 104%; with RPMI-8226 leukemia, 106%. Moreover, the growth in the assay with OVCAR-8 ovarian was 113%; in the assay with OVCAR-5 ovarian, 109%; in the assay with OVCAR-4 ovarian, 105%; in the assay on SK-OV-3 ovarian, 113%; in the assay with IGROV1 ovarian, 110%; with OVCAR-3 ovarian it was 98.6%. The growth in the assay with HS 578T breast is 115%; with NCI/ADR-RES ovarian, 108%.
For the compound `Cc1ccccc1NC(=O)c1cccc(NC(=O)CCl)c1`, the growth in the assay with SK-MEL-2 melanoma was 92.9%; in the assay with EKVX NSCLC, 97%; in the assay with SN12C renal, 15.4%; in the assay with UO-31 renal, 71.3%; with TK-10 renal, 88.2%; with ACHN renal, 22.8%. In addition, the growth was 74.5% with CAKI-1 renal; 105% in the assay with A498 renal; 8.03% (active) with CCRF-CEM leukemia; 29.7% in the assay with MOLT-4 leukemia; 16.4% in the assay with SR leukemia; 26% with RPMI-8226 leukemia. Besides, the growth in the assay on OVCAR-8 ovarian is 46.3%; in the assay with OVCAR-5 ovarian, 70.4%; in the assay on OVCAR-4 ovarian it was 73.7%; in the assay with SK-OV-3 ovarian, 81.3%; in the assay on IGROV1 ovarian it was 29.5%; with OVCAR-3 ovarian, 49%. For the same compound, the growth in the assay with HS 578T breast was 78%; in the assay with NCI/ADR-RES ovarian, 38.9%.
Turning to `CC1=C(C(=O)Nc2ccccc2)C(c2ccc3ccccc3c2)n2c(nc3ccccc32)N1` (stereo not given), the growth with SK-MEL-2 melanoma was 106%; in the assay with EKVX NSCLC it was 85%; with SN12C renal, 14.4%; with UO-31 renal, 75%; in the assay on TK-10 renal, 116%; in the assay with ACHN renal it was 52.7%. Further, the growth in the assay on CAKI-1 renal was 60.9%; in the assay with A498 renal, 134%; in the assay with CCRF-CEM leukemia, 11.1%; in the assay with MOLT-4 leukemia it was 12.7%; in the assay on SR leukemia it was 38.4%; in the assay with RPMI-8226 leukemia, 40.8%. The growth in the assay with OVCAR-8 ovarian was 6.23% (active); in the assay on OVCAR-5 ovarian it was 97.9%; with OVCAR-4 ovarian, -35.4% (active); with SK-OV-3 ovarian, 107%; in the assay on IGROV1 ovarian, 67.4%; in the assay with OVCAR-3 ovarian it was -21.9% (active). The results for the growth in the assay with HS 578T breast and with NCI/ADR-RES ovarian were 40.3% and 41.4%, respectively.
With `CC1=C(C(=O)OCc2ccccc2)C(c2ccc(N(C)C)cc2)n2c(nc3ccccc32)N1` (stereo not given), the growth was 96.5% in the assay with SK-MEL-2 melanoma; 46% with EKVX NSCLC; 98.2% in the assay with SN12C renal; 61.1% with UO-31 renal; 99.4% with TK-10 renal; 88.5% with ACHN renal. The growth in the assay on CAKI-1 renal is 55.6%; in the assay on A498 renal it was 74.5%; with CCRF-CEM leukemia it was 105%; in the assay on MOLT-4 leukemia it was 100%; in the assay with SR leukemia, 46%; with RPMI-8226 leukemia it was 81.4%. The growth was 95.6% in the assay on OVCAR-8 ovarian; 102% with OVCAR-5 ovarian; 81.4% in the assay on OVCAR-4 ovarian; 95.4% in the assay with SK-OV-3 ovarian; 84% in the assay with IGROV1 ovarian; 92.6% with OVCAR-3 ovarian. Also, the growth in the assay on HS 578T breast was 61.7%; in the assay with NCI/ADR-RES ovarian, 73.2%.
In the case of `COc1ccc(-c2cc(-c3cc(C(C)C)c(O)cc3C)nn2-c2ccc(S(N)(=O)=O)cc2)cc1`, the growth was 54.7% in the assay on SK-MEL-2 melanoma; 61.1% with EKVX NSCLC; 16% with SN12C renal; 39.1% in the assay on UO-31 renal; 58% with TK-10 renal; 55.8% in the assay with ACHN renal. For the same compound, the growth in the assay on CAKI-1 renal was 63.9%; with A498 renal, 87.7%; in the assay with CCRF-CEM leukemia, 12.2%; with MOLT-4 leukemia it was 14.7%; in the assay on SR leukemia it was 5.77% (active); in the assay with RPMI-8226 leukemia, 16.5%. Also, the growth in the assay on OVCAR-8 ovarian is 24.5%; in the assay with OVCAR-5 ovarian, 65.8%; in the assay with OVCAR-4 ovarian it was 64%; in the assay with SK-OV-3 ovarian, 60.5%; in the assay with IGROV1 ovarian it was 85.8%; in the assay with OVCAR-3 ovarian, 8.38% (active). The growth was 28.9% in the assay with HS 578T breast and -17.2% (active) in the assay with NCI/ADR-RES ovarian.
As for `COc1cc(CNC(=O)C[C@H](C)CCC=C(C)C)ccc1OCc1cn(-c2ccc(Cl)cc2Cl)nn1`, the growth was 71.7% with SK-MEL-2 melanoma; 81.1% with EKVX NSCLC; 64.8% in the assay with SN12C renal; 60.5% with UO-31 renal; 68.7% in the assay on TK-10 renal; 61.1% in the assay with ACHN renal. The growth in the assay on CAKI-1 renal was 31.8%; in the assay on A498 renal, 59%; in the assay on CCRF-CEM leukemia it was 116%; in the assay on MOLT-4 leukemia it was 84%; in the assay on SR leukemia it was 79.8%; in the assay on RPMI-8226 leukemia, 90.7%. For the same compound, the growth is 29.3% in the assay with OVCAR-8 ovarian; 91.7% in the assay with OVCAR-5 ovarian; 49.7% in the assay on OVCAR-4 ovarian; 26.1% with SK-OV-3 ovarian; 72.3% in the assay with IGROV1 ovarian; 101% in the assay with OVCAR-3 ovarian. Further, the growth in the assay on HS 578T breast was 48.4%; in the assay with NCI/ADR-RES ovarian it was 32.9%.

The values above are taken from PubChem BioAssay (NCI).
